Each structure is given as a SMILES string. Screen size: about 1,100 compounds; about 260 (24%) were called active. Only a sample is shown. A number with no mark means an inactive call.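 The calls were made as follows: active = surface receptor percent response at or below 58%, roughly 3 SD from nonfluorescent compounds; inactive = the rest.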

The target in this experiment is Beta-2 adrenergic receptor (Homo sapiens) (UniProt P07550). Briefly: agonist-driven loss of surface beta2AR – cell-based, FAP fluorogen, flow cytometry, single point, cherry pick 1, confirmation (AID 540358). Particulars: Am2.2-beta2AR cells, at 10 µM, active compounds read low. Background: A flow cytometer gives signals particle by particle.
Beta-2 adrenergic receptor (Homo sapiens), sequence (P07550 whole entry, looked up): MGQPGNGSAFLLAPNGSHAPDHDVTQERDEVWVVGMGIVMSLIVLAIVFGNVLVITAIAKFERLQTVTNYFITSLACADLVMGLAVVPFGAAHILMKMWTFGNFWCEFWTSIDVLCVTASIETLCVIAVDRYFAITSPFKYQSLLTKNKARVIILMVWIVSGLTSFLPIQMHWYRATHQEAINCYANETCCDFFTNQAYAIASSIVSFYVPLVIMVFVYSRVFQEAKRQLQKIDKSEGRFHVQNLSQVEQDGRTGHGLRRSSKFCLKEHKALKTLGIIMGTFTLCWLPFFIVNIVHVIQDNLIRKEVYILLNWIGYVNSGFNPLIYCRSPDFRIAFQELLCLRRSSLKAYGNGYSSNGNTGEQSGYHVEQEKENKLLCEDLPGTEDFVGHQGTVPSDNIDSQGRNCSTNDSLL
As to `CCC(=O)c1ccc(OCC(=O)N2CCN(CC(=O)Nc3ccc(C)cc3)CC2)cc1`, the percent response (surface receptor) is 10.7% (active).
With `O=C1NC(=O)C(CCc2ccccn2)(Cc2cccc(Cl)c2Cl)C(=O)N1c1ccc(Br)cc1` (stereo not drawn), the percent response (surface receptor) is 91.2%.
As for `CC(Cc1ccccc1)NCCC(c1ccccc1)c1ccccc1` (stereo not drawn), the percent response (surface receptor) was 105%.
